Sampled rows, rich in hits. Any-hit rate of the full collection: about 8%.
FBPA coupling cs: coupling enzyme interference in Giardia aldolase counter-screen; AID 2472; coupling enzyme system counterscreen, AmpLite Red fluorescence; hit rate 0.67% among 290,000; activity change, negative = inhibition, % at 58.2 µM, hits read low; in the data active means activity change below about -30%
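Compounds tested against the coupling enzymes alone at 57.5 uM final; readout was AmpLite Red fluorescence (525/598 nm) after 20 min at RT.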
RORg inh: blocks mouse ROR gamma transcriptional activity. AID 2551. P51450. Drosophila S2 Gal4-RORgamma UAS-luciferase reporter, 20 h. Potency, µM (titrated, usually from 53.6 µM), without a hit: top-dose activity change, negative = inhibition, actives largely listed as inhibitors. hit rate 5.4% among 310,000; further: potency means the concentration at half of the fitted maximal effect; nearly all actives have a fitted effect of over 60% in size
Target sequence (P51450 whole entry, looked up, the tested form may be a part): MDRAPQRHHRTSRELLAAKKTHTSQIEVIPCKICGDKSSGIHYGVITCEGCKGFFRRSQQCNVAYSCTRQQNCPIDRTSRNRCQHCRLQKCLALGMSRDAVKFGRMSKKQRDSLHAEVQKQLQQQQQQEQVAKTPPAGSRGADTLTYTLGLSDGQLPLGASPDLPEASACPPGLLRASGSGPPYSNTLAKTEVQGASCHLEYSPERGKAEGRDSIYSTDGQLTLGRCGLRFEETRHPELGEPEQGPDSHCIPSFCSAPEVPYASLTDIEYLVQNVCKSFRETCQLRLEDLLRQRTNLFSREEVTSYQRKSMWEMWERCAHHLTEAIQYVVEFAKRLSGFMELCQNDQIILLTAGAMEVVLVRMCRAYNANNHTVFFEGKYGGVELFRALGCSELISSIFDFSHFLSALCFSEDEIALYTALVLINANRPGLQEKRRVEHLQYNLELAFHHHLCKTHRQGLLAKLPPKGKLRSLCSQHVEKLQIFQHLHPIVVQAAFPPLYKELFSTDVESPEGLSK
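Schneider cells (Drosophila), stable Gal4 DBD–ROR gamma + UAS-luc; 1 hr cmpd preincubation; Cu2+ induction 700 uM final; 20 hr ambient; luminescence.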
ELG1 repair inh: blocks ELG1-dependent DNA repair in HEK293T cells. Potency, µM (top dose mostly 46.1 µM), for the others: at the highest dose activity change, negative = inhibition, usual class: inhibitors. HEK293T ELG1-luciferase reporter, luminescence, 16 h; DNA damage induced by 5-fluorouridine. hit rate 2.3% among 330,000; further: potency means the concentration at half of the fitted maximal effect; nearly all actives have a fitted effect of over 55% in size
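Step one: seed 2,000 cells per well. Step two: pin-transfer compound or DMSO alongside 5-fluorouridine. Step three: incubate 16 hr, 37 °C, 5% CO2. Step four: add ONE-Glo, wait 30 min, read luminescence.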
VP16 counter: Gal4-VP16 reporter inhibition counter-screen. Drosophila S2 Gal4-VP16 UAS-luciferase, luminescence, 20 h. Potency, µM (series often up to 53.6 µM), for the others: at the top dose activity, negative = inhibition, hits mostly inhibitors. hit rate 3.5% among 310,000;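 further: Gal4-VP16 expression switched on by copper sulfate through the metallothionein promoter; potency means the concentration at half of the fitted maximal effect; nearly all actives have a fitted effect of over 50% in size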
TSHR antagonist: human thyrotropin receptor antagonism | P16473 | TSHR-expressing cells, TSH-stimulated cAMP HTRF, 2 h; stronger effect = lower value | activity change, negative = inhibition, % at 11.5 µM | hit rate 0.2% among 330,000 | AID 504810;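 active means activity change below a set negative limit, meaning inhibition stronger than a set level, cut at about -70% in these data; inconclusive means activity change between two set negative limits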
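TSHR-expressing cells were treated with compounds, then stimulated with TSH at EC80 (4nM final) for 2 hours at 37 deg C. Cellular cAMP was measured by HTRF competition between lysate cAMP and cAMP-d2 for a cryptate-labelled anti-cAMP antibody.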
Active calls of the source: *; [ ] = another dose, or the depositor's remark. Unless noted, the call rests on the fitted dose curve; in most records, active means well fitted curve in the direction sought with a large enough effect; inconclusive means small, poorly fitted or top-dose-only effect, or another doubt; inactive means no such curve, though single readings can be large; an effect the other way counts as inactive or inconclusive. On the % scale 0 is the no-effect control and ±100 the full control effect.

How did CC(=O)OCC(=O)[C@@]1(O)CC[C@@H]2[C@H]3CCC4=CC(=O)CC[C@]4(C)[C@]3(F)[C@@H](O)C[C@@]21C do in these assays?
FBPA coupling cs: -1.9; RORg inh: 14.1%[16.9 µM]; VP16 counter: -0.4%[17 µM]

Results for c1cnc(N2CCN(c3ncnc4c3oc3ccccc34)CC2)nc1 ?
FBPA coupling cs: 4.1; RORg inh: 30.3%; ELG1 repair inh: 6.3%; VP16 counter: -0.2%; TSHR antagonist: -43.0

Results for CC(C)Sc1n[nH]c2nc3c(c(=O)n12)C1(CCCC1)Cc1ccccc1-3 ?
FBPA coupling cs: 4.9; RORg inh: 11.2µM*; ELG1 repair inh: -8.7%; VP16 counter: -10.2%; TSHR antagonist: -0.1

How did CCCn1c(N)cc(=O)n(C)c1=O do in these assays?
FBPA coupling cs: 1.7; RORg inh: 20.3%; ELG1 repair inh: 7.0%; VP16 counter: -9.8%; TSHR antagonist: 2.3

Results for COc1cccc(NS(=O)(=O)c2ccc(Br)s2)c1 ?
FBPA coupling cs: -20.2; RORg inh: 3.55µM*; ELG1 repair inh: 2.5%; VP16 counter: 4.47µM*; TSHR antagonist: -15.0

How did O=C(NCCS(=O)(=O)NC1CCCCC1)c1ccc2c(c1)OCO2 do in these assays?
ELG1 repair inh: 7.7%; TSHR antagonist: 10.7

Results for COc1ccc(-c2oc3ncnc(NCCCN4CCOCC4)c3c2-c2ccc(OC)cc2)cc1 ?
FBPA coupling cs: -0.2; RORg inh: inconclusive; ELG1 repair inh: 16.4µM*; VP16 counter: 15.8µM*; TSHR antagonist: -7.7

How did COc1ccc(-c2csc(NC(=S)NC(=O)c3ccc4ccccc4c3)n2)cc1OC do in these assays?
RORg inh: 2µM*; ELG1 repair inh: -6.9%; VP16 counter: inconclusive; TSHR antagonist: 3.9

How did CCCn1c(NC(=O)c2ccco2)nc2ccccc21 do in these assays?
FBPA coupling cs: -19.8; RORg inh: -3.1%; ELG1 repair inh: -16.6%; VP16 counter: -10.2%; TSHR antagonist: 0.4

How did CCNc1nc(NCC)nc(OCCOC(C)=O)n1 do in these assays?
FBPA coupling cs: 0.0; RORg inh: -7.6%; ELG1 repair inh: inconclusive; VP16 counter: 4.7%; TSHR antagonist: 23.5

Results for COc1ccc(-c2csc(N(CC3CCCO3)C(=O)c3ccccc3)n2)cc1 (stereo not given) ?
FBPA coupling cs: -2.5; RORg inh: 7.7%; ELG1 repair inh: 8.2µM*; VP16 counter: -1.4%; TSHR antagonist: -0.5

How did O=C(Nc1ccc2c(c1)OCO2)c1c[nH]c(=O)n(-c2ccc(F)cc2)c1=O do in these assays?
FBPA coupling cs: 0.1; RORg inh: 35.9%; ELG1 repair inh: 17.6%; VP16 counter: -10.7%; TSHR antagonist: -7.1

How did COc1ccc(C(=O)Nc2nc3ccccc3[nH]2)cc1S(=O)(=O)N1CCCC1 do in these assays?
FBPA coupling cs: 3.8; RORg inh: 11.2µM*; ELG1 repair inh: -1.5%; VP16 counter: inconclusive; TSHR antagonist: 5.3

Results for COc1ccc2nc(NCCCNC(=O)c3cc(OC)c(OC)c(OC)c3)c(C#N)cc2c1 ?
FBPA coupling cs: -4.8; RORg inh: -9.1%; ELG1 repair inh: 15.8µM*; VP16 counter: -11.0%; TSHR antagonist: -8.5

What do the screens show for `O=C(C[n+]1ccccc1)Nc1c(Cl)cc(Cl)cc1Cl`?
FBPA coupling cs: -22.5; RORg inh: inconclusive; ELG1 repair inh: 17.2%; VP16 counter: inconclusive; TSHR antagonist: 26.8

How did CCN(CC)CCN(C(=O)C1=COCCO1)c1nc2c(OC)ccc(OC)c2s1 do in these assays?
FBPA coupling cs: -0.6; RORg inh: 13.4%; ELG1 repair inh: 1.5%; VP16 counter: -6.8%; TSHR antagonist: 11.0

Results for O=C(c1ccco1)N1CCC[C@@]2(CCN(c3cccc(-c4ccccc4)c3)C2)C1 ?
FBPA coupling cs: -0.2; RORg inh: 27.1%; VP16 counter: 18.1%

How did CNC(=S)N(CCc1c(C)[nH]c2ccc(C)cc12)Cc1cccs1 do in these assays?
FBPA coupling cs: 0.4; RORg inh: 11.2µM*; ELG1 repair inh: inconclusive; VP16 counter: inconclusive; TSHR antagonist: -3.0

How did O=C(NCc1cccnc1)c1ccc(-c2cc(Cl)ccc2Cl)o1 do in these assays?
FBPA coupling cs: -3.2; RORg inh: inconclusive; ELG1 repair inh: 23.1µM*; VP16 counter: 1.6%; TSHR antagonist: -7.3

How did c1ccc(COc2cccc(CNCc3cccnc3)c2)cc1 do in these assays?
FBPA coupling cs: 1.1; RORg inh: 4.7%; ELG1 repair inh: 3.0%; VP16 counter: 10.0%[10 µM]; TSHR antagonist: -0.5

Results for COc1cccc(-c2cccc(NC(=O)C3CCN(CC4CCOC4)CC3)c2)c1 (stereo not given) ?
FBPA coupling cs: 0.6; RORg inh: -22.8%; ELG1 repair inh: -1.6%; VP16 counter: -4.5%; TSHR antagonist: -4.0

What do the screens show for `COc1ccc(C2=Nn3c(nnc3-c3ccc(OC)c(OC)c3)SC2)c(OC)c1`?
FBPA coupling cs: 4.1; RORg inh: 11.7%; VP16 counter: -1.5%

Results for S=C(Nc1ccc2c(c1)OCO2)N1CCN(Cc2ccco2)CC1 ?
FBPA coupling cs: 1.9; RORg inh: 11.2µM*; ELG1 repair inh: inconclusive; VP16 counter: 11.2µM*; TSHR antagonist: 1.5

What do the screens show for `COc1ccc(OC)c(NC(=O)c2sc3ncnc(N4CCN(c5ccccn5)CC4)c3c2C)c1`?
FBPA coupling cs: -4.0; RORg inh: -22.6%; ELG1 repair inh: 2.59µM*; VP16 counter: -6.2%; TSHR antagonist: -1.5

How did Cc1cc2c(NC(=O)Nc3ccc(C(C)(C)C)cc3)cccc2nn1 do in these assays?
FBPA coupling cs: -25.0; RORg inh: 36.9%; ELG1 repair inh: 14.6µM*; VP16 counter: -14.9%; TSHR antagonist: -4.5

What do the screens show for `CC(=O)Nc1ccc(S(=O)(=O)NCCC(=O)NCCOc2ccccc2)cc1`?
ELG1 repair inh: 6.9%; TSHR antagonist: -3.7

Results for CSc1ncccc1C(=O)OCC(=O)Nc1ccc(N2CCOCC2)cc1 ?
ELG1 repair inh: 9.0%; TSHR antagonist: -1.6

What do the screens show for `CCc1ccc(/C=C2/SC(=S)N(CCC(=O)Nc3ccc(C(=O)O)cc3)C2=O)cc1`?
FBPA coupling cs: 3.7; RORg inh: 3.55µM*; ELG1 repair inh: -3.1%; VP16 counter: -6.9%; TSHR antagonist: -9.6

What do the screens show for `O=C(Nc1cccc(C(=O)Nc2ccc(S(=O)(=O)O)c3cc(S(=O)(=O)O)cc(S(=O)(=O)O)c23)c1)Nc1cccc(C(=O)Nc2ccc(S(=O)(=O)O)c3cc(S(=O)(=O)O)cc(S(=O)(=O)O)c23)c1`?
FBPA coupling cs: 15.5; RORg inh: -11.6%; VP16 counter: -4.4%; TSHR antagonist: -15.2

Compound activity: PubChem, National Center for Advancing Translational Sciences (NCATS)
